# According to PubChem BioAssay (NCATS):
# Inconclusive results are not listed. A call without a number means that no potency is given here. Calls of active or inactive are those of the source. Calls follow the shape of the full dose curve.
# Assay: Primary qHTS for inhibitors of MERS-S pseudo-typed particle cell entry (AID 1479149); also: nearly all actives have a fitted effect of over 60% in size
# Conditions: MERS-S pseudotyped particle entry, luciferase; series mostly up to 57.1 µM
Structure (SMILES),Potency,outcome
OC[C@H]1O[C@@H](OCCc2ccc(O)cc2)[C@H](O)[C@@H](O)[C@@H]1O,inactive,–
CCCCC[C@H](O)/C=C/[C@@H]1[C@@H](C/C=C/CCCC(=O)O)[C@@H](O)C[C@H]1O,inactive,–
CCCc1ccc(C(=O)O)cc1,inactive,–
C[C@]12C=CC(=O)C=C1CCC1C2[C@@H](O)C[C@@]2(C)C1CC[C@]2(O)C(=O)COC(=O)CCC(=O)O (some centres undefined),inactive,–
Cc1cc(Nc2ccccc2C(=O)O)ccc1Cl,inactive,–
C[C@@H]1CCC[C@H](C)N1NC(=O)c1ccc(Cl)c(S(N)(=O)=O)c1,inactive,–
CN(C)CC(=O)O,inactive,–
C[C@H]1O[C@]2(CS1)CN1CCC2CC1,inactive,–
CCCC(=O)Nc1ncnc2c1ncn2C1O[C@@H]2COP(=O)(O)O[C@H]2[C@H]1OC(=O)CCC (some centres undefined),inactive,–
CNC(=O)c1c(I)c(C(=O)NCC(=O)Nc2c(I)c(C(=O)O)c(I)c(C(=O)NCCO)c2I)c(I)c(N(C)C(C)=O)c1I,inactive,–
O=C(O)CSc1nnc(Br)n1-c1ccc(C2CC2)c2ccccc12,inactive,–
NC(=O)[C@H]1O[C@@H](O)[C@H](O)[C@@H](O)[C@@H]1O,inactive,–
CCCCCCCCCCCCCCCCCCCCCCCCCCCCO,–,inactive [at 0.573 µM]
O=C(N[C@H]1CCS[C@H]2CCC[C@@H](C(=O)O)N2C1=O)[C@@H](S)Cc1ccccc1,inactive,–
O=C(O)C1=C(CSc2nnnn2CS(=O)(=O)O)CS[C@@H]2[C@@H](NC(=O)[C@H](O)c3ccccc3)C(=O)N12,inactive,–
CC(C)OC(=O)Nc1ccc2nc(-c3cscn3)[nH]c2c1,inactive,–
Cc1cc(O)ccc1C(C)(C)C,inactive,–
N#Cc1cc(-c2n[nH]c(-c3ccncc3)n2)ccn1,inactive,–
FC(F)(F)C(F)(F)C(F)(F)C(F)(F)C(F)(F)C(F)(F)F,inactive,–
NC(=O)[C@@H]1CC[C@@H]2CN1C(=O)N2OS(=O)(=O)O,inactive,–
CCc1ccc(Nc2c(F)c(F)cc(F)c2F)c(CC(=O)O)c1,inactive,–
CC(C)(C)NC(=O)[C@H]1CC[C@H]2[C@@H]3CC=C4C=C(C(=O)O)CC[C@]4(C)[C@H]3CC[C@]12C,inactive,–
O=C(Cn1c(=O)sc2ccc(Cl)cc21)N1CCN(CCO)CC1,inactive,–
C=C1CCN([C@H](C)[C@](O)(Cn2cncn2)c2ccc(F)cc2F)CC1,inactive,–

# Assay: Primary qHTS for Vero E6 cytotoxicity: counterscreen for inhibitors of SARS-S pseudo-typed particle cell entry (AID 1479150); also: potency is read from the fitted curve at half-maximal effect
# Conditions: cell viability; series mostly up to 57.1 µM
Structure (SMILES),Potency,"activity change, negative = cytotoxicity"
CCC(C)C(NC(=O)C(Cc1ccc(O)cc1)NC(=O)C(NC(=O)C(CCCN=C(N)N)NC(=O)C(N)CC(=O)O)C(C)C)C(=O)NC(Cc1cnc[nH]1)C(=O)N1CCCC1C(=O)NC(Cc1ccccc1)C(=O)O (centres undefined),inactive,–
O=C(O)CCSC[C@H]1O[C@@H]2O[C@H]3[C@H](O)[C@@H](O)[C@@H](O[C@H]4[C@H](O)[C@@H](O)[C@@H](O[C@H]5[C@H](O)[C@@H](O)[C@@H](O[C@H]6[C@H](O)[C@@H](O)[C@@H](O[C@H]7[C@H](O)[C@@H](O)[C@@H](O[C@H]8[C@H](O)[C@@H](O)[C@@H](O[C@H]9[C@H](O)[C@@H](O)[C@@H](O[C@H]1[C@H](O)[C@H]2O)O[C@@H]9CSCCC(=O)O)O[C@@H]8CSCCC(=O)O)O[C@@H]7CSCCC(=O)O)O[C@@H]6CSCCC(=O)O)O[C@@H]5CSCCC(=O)O)O[C@@H]4CSCCC(=O)O)O[C@@H]3CSCCC(=O)O,inactive,–
NC(=O)c1nc(F)c[nH]c1=O,inactive,–
O=S(=O)(O)CC(S)CS (centres undefined),inactive,–
COc1ccc2c(O[C@H]3CC4C(=O)N(C)CCCC/C=C\[C@@H]5C[C@@]5(C(=O)NS(=O)(=O)C5CC5)NC(=O)[C@@H]4C3)cc(-c3nc(C(C)C)cs3)nc2c1C (some centres undefined),inactive,–
NC(Cc1cc(I)c(Oc2cc(I)c(O)c(I)c2)c(I)c1)C(=O)O (centres undefined),inactive,–
CCN1CCCC1CNC(=O)c1cc(S(=O)(=O)CC)ccc1OC (centres undefined),inactive,–
CN(CC(O)CO)C(=O)c1c(I)c(NC(=O)C(CO)CO)c(I)c(C(=O)N(C)CC(O)CO)c1I (centres undefined),inactive,–
CC1(C)S[C@@H]2[C@H](NC(=O)C(C(=O)O)c3ccsc3)C(=O)N2[C@H]1C(=O)O (some centres undefined),inactive,–
CC(C)C(=O)OCC(=O)[C@@]12OC(C3CCCCC3)O[C@@H]1C[C@H]1[C@@H]3CCC4=CC(=O)C=C[C@]4(C)[C@H]3[C@@H](O)C[C@@]12C (some centres undefined),inactive,–
CC1=C(C(=O)OCCN(Cc2ccccc2)c2ccccc2)C(c2cccc([N+](=O)[O-])c2)C(P2(=O)OCC(C)(C)CO2)=C(C)N1 (centres undefined),inactive,–
CC[C@H]1[C@@H](O)[C@@H]2[C@H](CC[C@]3(C)[C@@H]([C@H](C)CCC(=O)O)CC[C@@H]23)[C@@]2(C)CC[C@@H](O)C[C@@H]12,inactive,–
CCCC(=O)O[C@]1(C(=O)COC(=O)CC)[C@@H](C)C[C@H]2[C@@H]3CCC4=CC(=O)C=C[C@]4(C)[C@@]3(F)[C@@H](O)C[C@@]21C,inactive,–
OC[C@H]1O[C@@H](OC[C@H]2O[C@@H](O[C@@H]3[C@@H](O)[C@H](O)O[C@H](CO)[C@H]3O)[C@H](O)[C@@H](O[C@@H]3O[C@H](CO)[C@@H](O)[C@H](O)[C@H]3O)[C@@H]2O)[C@H](O)[C@@H](O)[C@@H]1O,inactive,–
CC(C)[C@H]1CC[C@H](C)C[C@H]1O,inactive,–
CCC1(C)OC(=O)N(C)C1=O (centres undefined),inactive,–
OC[C@H]1O[C@@H](OCCc2ccc(O)cc2)[C@H](O)[C@@H](O)[C@@H]1O,inactive,–
CCCCC[C@H](O)/C=C/[C@@H]1[C@@H](C/C=C/CCCC(=O)O)[C@@H](O)C[C@H]1O,inactive,–
CCCc1ccc(C(=O)O)cc1,inactive,–
C[C@]12C=CC(=O)C=C1CCC1C2[C@@H](O)C[C@@]2(C)C1CC[C@]2(O)C(=O)COC(=O)CCC(=O)O (some centres undefined),inactive,–

Structure (SMILES),Potency,"activity change, negative = cytotoxicity"
Cc1cc(Nc2ccccc2C(=O)O)ccc1Cl,inactive,–
C[C@@H]1CCC[C@H](C)N1NC(=O)c1ccc(Cl)c(S(N)(=O)=O)c1,inactive,–
CN(C)CC(=O)O,inactive,–
C[C@H]1O[C@]2(CS1)CN1CCC2CC1,inactive,–
CCCC(=O)Nc1ncnc2c1ncn2C1O[C@@H]2COP(=O)(O)O[C@H]2[C@H]1OC(=O)CCC (some centres undefined),inactive,–
CNC(=O)c1c(I)c(C(=O)NCC(=O)Nc2c(I)c(C(=O)O)c(I)c(C(=O)NCCO)c2I)c(I)c(N(C)C(C)=O)c1I,inactive,–
O=C(O)CSc1nnc(Br)n1-c1ccc(C2CC2)c2ccccc12,inactive,–
NC(=O)[C@H]1O[C@@H](O)[C@H](O)[C@@H](O)[C@@H]1O,inactive,–
CCCCCCCCCCCCCCCCCCCCCCCCCCCCO,–,3.84% [at 0.573 µM] (inactive)
O=C(N[C@H]1CCS[C@H]2CCC[C@@H](C(=O)O)N2C1=O)[C@@H](S)Cc1ccccc1,inactive,–
O=C(O)C1=C(CSc2nnnn2CS(=O)(=O)O)CS[C@@H]2[C@@H](NC(=O)[C@H](O)c3ccccc3)C(=O)N12,inactive,–
CC(C)OC(=O)Nc1ccc2nc(-c3cscn3)[nH]c2c1,8.91 µM (active),–
Cc1cc(O)ccc1C(C)(C)C,inactive,–
N#Cc1cc(-c2n[nH]c(-c3ccncc3)n2)ccn1,inactive,–
FC(F)(F)C(F)(F)C(F)(F)C(F)(F)C(F)(F)C(F)(F)F,inactive,–
NC(=O)[C@@H]1CC[C@@H]2CN1C(=O)N2OS(=O)(=O)O,inactive,–
CCc1ccc(Nc2c(F)c(F)cc(F)c2F)c(CC(=O)O)c1,inactive,–
CC(C)(C)NC(=O)[C@H]1CC[C@H]2[C@@H]3CC=C4C=C(C(=O)O)CC[C@]4(C)[C@H]3CC[C@]12C,inactive,–
O=C(Cn1c(=O)sc2ccc(Cl)cc21)N1CCN(CCO)CC1,inactive,–
C=C1CCN([C@H](C)[C@](O)(Cn2cncn2)c2ccc(F)cc2F)CC1,inactive,–
